Compound activity from PubChem.
MCL1-BIM inh = inhibitors of MCL1 binding to BIM-BH3, primary screen, biochemical, fluorescence polarization; Induced myeloid leukemia cell differentiation protein Mcl-1 (Homo sapiens), Q07820; GST-MCL1 / FITC-Bim-BH3 fluorescence polarization; inhibition, % at 10.9 µM; 320,000 compounds, 0.68% hits; AID 2057, 2009;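 active = inhibition above the mean inhibition of all tested compounds plus 3 SD, set per campaign, cut at about 40% in these data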;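 note: higher means more loss of mP so more displacement of Bim peptide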
Target sequence (Q07820 whole entry, looked up): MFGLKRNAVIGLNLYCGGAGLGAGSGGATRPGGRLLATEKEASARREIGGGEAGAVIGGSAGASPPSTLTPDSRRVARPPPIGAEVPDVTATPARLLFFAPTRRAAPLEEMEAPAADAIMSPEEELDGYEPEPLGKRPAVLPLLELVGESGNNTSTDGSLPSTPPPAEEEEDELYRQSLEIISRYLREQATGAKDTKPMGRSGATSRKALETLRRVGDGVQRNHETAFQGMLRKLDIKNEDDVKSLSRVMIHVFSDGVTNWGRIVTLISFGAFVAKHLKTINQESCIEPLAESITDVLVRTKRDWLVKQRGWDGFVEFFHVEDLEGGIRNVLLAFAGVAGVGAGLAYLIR
eIF4E 4G PPI = eIF4E–eIF4G protein interaction inhibitors, primary screen, biochemical, uHTS, TR-FRET, eIF4GI fragment; 220,000 compounds, 0.37% hits; AID 782, 2007; Eukaryotic translation initiation factor 4E (Mus musculus) + Eukaryotic translation …; inhibition, % at 21.7 µM; TR-FRET eIF4E-eIF4GI(517-606) binding, 2 h;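 active = inhibition above about 30%, limit read from the data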
Mcl1 Bid PPI = Mcl-1/Bid binding inhibitors, primary screen, biochemical, TR-FRET, 1536-well; Induced myeloid leukemia cell differentiation protein Mcl-1 (Homo sapiens), Q07820; TR-FRET Mcl-1/Bid-Dy647 peptide binding; inhibition, % at 21.7 µM; 220,000 compounds, 0.97% hits; AID 1021, 2008;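 active = compounds that cut the binding signal by more than half at the single screening dose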;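 note: His-tagged Mcl-1 with europium anti-His antibody binding Bid BH3 peptide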
Mcl-1 Bim block = inhibitors of Bim peptide binding to Mcl-1, primary screen, biochemical, bead-based flow cytometry, multiplex; AID 1009, 2008; Bim peptide-Mcl-1 binding; Induced myeloid leukemia cell differentiation protein Mcl-1 (Homo sapiens), Q07820; 190,000 compounds, 0.1% hits; inhibition, % at 10 µM; in the data active = inhibition above about 40%
14-3-3 Bad inh = inhibitors of 14-3-3 zeta/Bad binding, primary screen, biochemical, TR-FRET, bovine 14-3-3 zeta | 14-3-3 protein zeta/delta (Bos taurus), P63103 | TR-FRET 14-3-3zeta/Dy647-pBad peptide displacement, 1 h | inhibition, % at 21.7 µM | 220,000 compounds, 0.71% hits;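 active = inhibition above about 70%, limit read from the data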
Target sequence (P63103 whole entry, looked up): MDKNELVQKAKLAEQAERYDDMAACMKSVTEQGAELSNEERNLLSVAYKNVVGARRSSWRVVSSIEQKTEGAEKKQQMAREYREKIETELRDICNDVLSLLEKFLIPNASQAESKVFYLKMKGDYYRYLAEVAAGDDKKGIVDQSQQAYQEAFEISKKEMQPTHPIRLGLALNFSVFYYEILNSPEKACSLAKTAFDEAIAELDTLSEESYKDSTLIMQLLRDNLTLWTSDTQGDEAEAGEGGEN
Mcl1-Noxa inh = Mcl-1/Noxa binding inhibitors, primary screen, biochemical, TR-FRET, 1536-well. TR-FRET Mcl-1/Noxa peptide binding, 2 h. 220,000 compounds, 1.5% hits. AID 1022, 2008. inhibition, % at 21.7 µM;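 active = compounds that cut the protein-peptide binding signal by more than 50% relative to plate controls in a single-dose test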;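 note: His-tagged Mcl-1 with rhodamine Noxa BH3 peptide and terbium anti-His antibody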
A number is an active result; i = inactive; nt = no result shown; ! = repeats disagree; [ ] = dose if it differs, or a comment. The list is not random: actives were taken first. Their share in the collection is about 2.6%.

SMILES	MCL1-BIM inh	eIF4E 4G PPI	Mcl1 Bid PPI	Mcl-1 Bim block	14-3-3 Bad inh	Mcl1-Noxa inh
Cc1ccc(C(=O)OCC(=O)Nc2ccc(N(C)C)cc2)cc1NC(=O)c1ccco1	i	i	i	i	i	79
O=c1c(Cl)c(N2CCOCC2)cnn1-c1ncc(C(F)(F)F)cc1Cl	i	i	i	i	i	i
COc1ccccc1C(=O)NC(=O)COC(=O)c1nc(Cl)ccc1Cl	i	nt	nt	nt	nt	nt
O=C(Nc1cccc(C(F)(F)F)c1)c1cccnc1N1CCN(c2ccccc2)CC1	i	i	i	i	88[fluorescence artefact?]	i
CCOc1cc(N2CCOCC2)c(OCC)cc1NS(=O)(=O)c1ccc(Cl)s1	i	i	i	i	83	i
COc1ccccc1C(=O)N/C(=C\c1ccc(Br)cc1)C(=O)N1CCCC1	i	i	i	nt	i	i
CCN(CC)c1ccc2cc(-c3nc4ccccc4n3C)c(=O)oc2c1	i	i	i	i	i	i
Cc1ccc(N(CCC#N)C(=O)COC(=O)c2ccccn2)cc1	i	nt	nt	nt	nt	nt
COc1ccccc1CNC(=O)COC(=O)c1nccnc1N	i	nt	nt	nt	nt	nt
COc1ccc(N2CCN(C(CNS(=O)(=O)c3ccc4c(c3)OCCO4)c3ccco3)CC2)cc1 (configuration not stated)	i	i	i	52	i	i
CN(CC(=O)NCCc1ccccc1)S(=O)(=O)c1cccs1	i	i	i	i	i	i
Cc1nc2ccc(NC(=O)CCC3CCCC3)cc2s1	i	nt	nt	nt	nt	nt
CCN1CCN(c2ccc(Nc3ccnc4ccccc34)cc2)CC1	i	nt	nt	nt	nt	nt
CCOc1ccc(OCC)c(-c2c(=O)n(OCc3ccccc3Br)c3ccccc3[n+]2[O-])c1	i	i	i	i	i	i
Cc1nn(C)cc1C1C2=C(CC(C)(C)CC2=O)N(c2ccccc2)C2=C1C(=O)CC(C)(C)C2	i	i	i	i	i	i
CCc1ccccc1OCCCCN1CCCC1	i	i	i	i	i	i
CC(C)CC1NC(=S)N(C2CCCCC2)C1=O (configuration not stated)	i	i	i	i	i	i
O=C(c1ccccc1)c1cc(Cl)ccc1N1C(=O)C=CC1=O	nt	i	51	i	i	i
O=C(O)c1cccc(-n2cccc2C=C2C(=O)c3ccccc3C2=O)c1	i	i	i	i	i	i
COCCn1c(SCC(=O)NC(C)c2ccc(F)cc2)nc2ccccc21 (configuration not stated)	i	nt	nt	nt	nt	nt
CCS(=O)(=O)N1CCN(C2CCC(c3ccccc3)CC2)CC1 (configuration not stated)	i	i	54	i	i	i
O=C1NC(=O)/C(=C\c2ccc(Br)o2)S1	i	nt	nt	nt	nt	nt
N=c1c(C(=O)NCc2ccco2)cc2c(=O)n3ccccc3nc2n1CCc1ccccc1	i	i	i	i	i	67.7
Cc1cccc(N=C2NC(=O)/C(=C/C=C/c3ccco3)S2)c1C	i	i	92.4	i	i	113.7
Cc1ccc(-n2c(O)c(C=Nc3ccccc3-c3n[nH]c(=S)[nH]c3=O)c3ccccc3c2=O)c(C)c1	i	i	i	i	i	63
SMILES	MCL1-BIM inh	eIF4E 4G PPI	Mcl1 Bid PPI	Mcl-1 Bim block	14-3-3 Bad inh	Mcl1-Noxa inh
CCOC(=O)CSc1nc2cc(C(=O)N3CCC(C(N)=O)CC3)ccc2c(=O)n1C1CCCCC1	i	i	i	i	i	i
C=C(C)C(=O)Nc1cccc(C2=NOC3(C2)C[C@@H](C(N)=O)N(C(=O)C(=C)C)C3)c1 (some centres not stated)	i	i	i	nt	i	82.3
O=C(Nc1ccc(N2CCCC2)cc1)C(Cl)c1ccccc1 (configuration not stated)	i	i	i	i	i	55.6
CCCC(=O)N1CC(=O)Nc2ccc(Br)cc2C1c1ccc(F)cc1 (configuration not stated)	i	nt	nt	nt	nt	nt
Cc1c(C(=O)N2CCCC2)sc(NC(=O)c2cccs2)c1C#N	i	i	i	i	i	i
O=C(NCc1ccco1)c1cccn2c(=O)c3cc4ccccc4cc3nc12	nt	i	93.8	i	i	i
CN(C)C(=O)CS(=O)(=O)c1ccc(Cl)cc1	i	i	66	nt	i	i
Cc1cc(SCC(=O)NCC(c2cccs2)N2CCOCC2)c(C)cc1Br (configuration not stated)	i	nt	nt	nt	nt	nt
c1ccc(CN=C2NN=C(c3cc4ccccc4o3)CS2)cc1	i	i	i	i	i	93
COc1ccc(CN2CCN(S(=O)(=O)c3ccc(F)cc3)CC2)cc1OC	i	i	i	i	70	i
Cc1ccc(Nc2nc(-c3ccc(O)c(O)c3)cs2)nc1	nt	i	i	i	i	54.2
CCCCC(=O)Nc1nn(CC(C)C)c2nc3ccccc3cc12	i	i	i	i	82	i
CN(Cc1ccccc1)C(=O)c1ccc(NC(=O)Cc2cccc(NC(=O)C3CCN(C(=O)C4CCCC4)CC3)c2)cc1	i	nt	nt	nt	nt	nt
O=S1(=O)N=C(Oc2cccc3ccccc23)c2ccccc21	i	i	i	i	86	i
COc1cccc(NC(=O)C(=O)N/N=C/c2cc(C)n(-c3ccc(Cl)c(Cl)c3)c2C)c1	i	i	93	i	i	i
COc1ccc(C2CC(=O)C(C=NCCN3CCN(C(=S)Nc4ccccc4)CC3)=C(O)C2)cc1 (configuration not stated)	i	i	i	nt	i	i
C=CCn1c(COc2ccccc2)nnc1SC(C)C(=O)N/N=C/c1cc(Cl)ccc1O (configuration not stated)	i	i	i	i	i	i
COc1ccc(C(=O)N2CCN(Cc3ccccc3C(F)(F)F)CC2)cc1	i	nt	nt	nt	nt	nt
C/C=C/C=C/C(=O)N1CC[C@]23c4ccccc4N[C@H]4N(C)c5cccc6c5[C@]42CCN([C@H]6C2OC2(C)C)[C@H]13 (some centres not stated)	i	i	i	nt	i	64
COc1cccc(NC(=O)C(NCC2CCCCC2)c2ccccc2)c1 (configuration not stated)	i	i	i	i	84[fluorescence artefact?]	i
CN(C)c1ccc(C(CNC(=O)c2ccc(C#N)cc2)c2c[nH]c3ccccc23)cc1 (configuration not stated)	i	i	i	i	i	79.1
COc1ccccc1CNC(=O)/C=C/c1cc2c(cc1Br)OCO2	i	i	i	i	i	i
O=C(O)CC(SCc1ccc(C(=O)O)o1)C(=O)O (configuration not stated)	i	i	52.6	i	i	i
O=Cc1c(-c2ccc(Cl)cc2)oc2ccc(O)cc12	i	nt	nt	nt	nt	nt
COc1ccc(-n2c(N)c(C(=O)NCc3ccco3)c3nc4ccccc4nc32)cc1OC	i	i	i	i	i	i
CN(c1ccccc1)c1ccc(/C=C(\CCC(=O)O)c2nc3ccccc3s2)cc1[N+](=O)[O-]	i	i	i	i	i	100
CCCN(CC1CC1)C(=O)CSc1nnc(-c2cc(-c3cccs3)nc3ccccc23)o1	i	i	i	i	i	i
COc1ccc(Nc2nc(-c3cccs3)nc3ccccc23)cc1S(=O)(=O)N1CCOCC1	i	nt	nt	nt	nt	nt
Cc1c(Cl)cnc(NC(=O)COC(=O)c2ccc3ncsc3c2)c1Cl	i	i	66.0	i	70.3	58.4
O=C(OC(C(=O)Nc1cccc(C(F)(F)F)c1)c1ccccc1)C1CCCCC1 (configuration not stated)	i	i	i	i	i	i
